Compound activity: PubChem BioAssay, several laboratories
An excerpt weighted towards active compounds, which were near 3.2% of everything screened.
GDH-TPI inh: inhibits GDH-TPI coupling enzymes, artifact for Mtb FBA screen; GDH-TPI coupled enzyme counterscreen, NADH absorbance; inhibition, % at 4.8 µM; hit rate 1.2% among 360,000; AID 588335; in the data active = inhibition above about 30%
Mtb FBA inh: inhibitors of M. tuberculosis fructose-bisphosphate aldolase. P9WQA3. purified M. tuberculosis FBA, fluorescence read-out. inhibition, % at 1 µM. hit rate 2.3% among 360,000. AID 588726; in the data active = inhibition above about 27%
Target sequence (P9WQA3 whole entry, looked up): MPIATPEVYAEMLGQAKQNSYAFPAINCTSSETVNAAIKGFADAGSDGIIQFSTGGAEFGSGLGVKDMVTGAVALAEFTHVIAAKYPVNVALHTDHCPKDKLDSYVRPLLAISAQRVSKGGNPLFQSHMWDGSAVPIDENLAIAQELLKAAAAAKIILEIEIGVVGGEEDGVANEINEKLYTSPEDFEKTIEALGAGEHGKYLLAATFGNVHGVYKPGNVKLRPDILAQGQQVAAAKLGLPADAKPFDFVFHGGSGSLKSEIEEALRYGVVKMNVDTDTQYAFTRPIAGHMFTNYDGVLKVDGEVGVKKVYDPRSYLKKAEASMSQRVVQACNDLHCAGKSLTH
Y pestis TopoI: blocks Yersinia pestis topoisomerase I activity | activity, % at 10 µM | Y. pestis Topo-I cleavage product accumulation, plate reader | hit rate 0.064% among 360,000; in the data active = activity above about 50%, passing the limit was not always enough
PrPC TRFRET: inhibitors of human cell surface prion protein PrPC; P04156; TR-FRET read-out; inhibition, % at 13.8 µM; hit rate 0.43% among 370,000; in the data active = inhibition above about 24%
TcdB inh: inhibitors of Clostridioides difficile toxin B glycohydrolase | P18177 | TcdB glycohydrolase enzymatic assay, plate reader | inhibition, % at 9.99 µM | hit rate 0.24% among 350,000; in the data active = inhibition above about 10%
A number is an active result; 0 = inactive; - = no result shown; + = active, no number.

SMILES	GDH-TPI inh	Mtb FBA inh	Y pestis TopoI	PrPC TRFRET	TcdB inh
O=C(C[C@H]1C=C[C@@H](NC(=O)C2CCOCC2)[C@@H](CO)O1)NCc1ccccc1Cl	-	-	-	-	0
CO[C@H]1CN(C)C(=O)c2ccc(NC(=O)C3CC3)cc2OC[C@@H](C)NC[C@@H]1C	-	-	-	-	0
Cc1ccc(C)c(S(=O)(=O)Nc2ccc(S(=O)(=O)Nc3ncccn3)cc2)c1	0	0	0	0	0
Cc1cc(=O)oc2cc(OC(=O)c3cncc(Br)c3)ccc12	0	+	0	0	0
Nc1nonc1-n1nnc(C(=O)N/N=C/c2cccs2)c1-c1ccc2c(c1)OCO2	38.6	0	0	0	0
Cc1ccc(-c2c(C(=O)N/N=C/c3ccc4c(c3)OCO4)nnn2-c2nonc2N)cc1	42.6	0	57.9	0	0
C[C@H](CO)N1C[C@H](C)[C@H](CN(C)C(=O)CN2CCOCC2)Oc2ncc(/C=C/c3ccccc3)cc2C1=O	-	-	-	-	0
O=C(N/N=C/c1ccc([N+](=O)[O-])o1)c1cc2ccccc2o1	37.4	0	0	0	0
CCCc1cc(NCCN(C)C)n2c(nc3ccccc32)c1C#N	0	162	0	0	0
NC(=S)NN=Cc1nccc2ccccc12	0	0	0	0	0
C[C@@H]1CN([C@H](C)CO)C(=O)Cc2cc(NC(=O)Cc3cn(C)c4ccccc34)ccc2O[C@H]1CN(C)CC1CCCCC1	-	-	-	-	0
COC(CNC(=O)c1ccc(-n2c(=S)[nH]c3ccccc3c2=O)cc1)OC	0	0	0	0	0
COc1cc(OC)c(/C=N/NC(=O)c2ccncc2)cc1Br	0	0	0	0	0
O=C1NC(=O)/C(=C/c2ccccc2Oc2ccc(Cl)cc2)S1	0	0	0	0	-
O=C(C[C@H]1CC[C@H]2[C@@H](COC[C@H](O)CN2C(=O)Nc2ccc(Cl)c(Cl)c2)O1)NCc1ccncc1	-	-	-	-	13
COCCCNC(=O)Cn1nc(-c2ccc(C)cc2)ccc1=O	0	0	0	0	-
CN(C)c1ccc(/C=C2\C(=O)NC(=O)N(CCc3ccc(F)cc3)C2=O)cc1	46.9	0	0	0	0
CN1CC=C2C(C#N)=C(N)C(C#N)(C#N)[C@H](c3ccoc3)[C@H]2C1	0	60.8	0	-	-
CCCCN(c1nc2ccccc2nc1Cl)S(=O)(=O)c1ccc(C)cc1	0	0	55	0	0
C=CCN(c1ccccc1)S(=O)(=O)c1cccc(C(=O)Oc2ccc3c(C)cc(=O)oc3c2)c1	0	+	0	0	-
NS(=O)(=O)c1cccc(NC(=O)COC(=O)COc2ccc3ccccc3c2)c1	0	0	0	0	0
S=C(NN=Cc1ccc2c(c1)OCO2)NN=Cc1ccc2c(c1)OCO2	61.7	0	0	0	0
CC(C)NC(=O)NCC[C@H]1CC[C@@H](NC(=O)Nc2ccccc2)[C@H](CO)O1	-	-	-	-	0
CCCCn1nc2cc(C(=O)NCc3ccccc3)ccc2c1OCC	0	68	0	0	0
CCc1ccc(S(=O)(=O)Nc2ccc(-c3nc4cccnc4s3)cc2)s1	45	+	0	0	0
SMILES	GDH-TPI inh	Mtb FBA inh	Y pestis TopoI	PrPC TRFRET	TcdB inh
COc1ccc(C=C2SC(=S)NC2=O)c(OC)c1OC	0	0	0	0	0
COCC(=O)/C=C1\Sc2ccccc2N1C	37	0	0	0	0
COc1ccc2cc(-c3cc(C(=O)O)c4ccccc4n3)ccc2c1	36	0	0	0	-
CN=C1c2cc3c(Br)c(OC)ccc3n2CCN1C	32.3	0	0	0	0
COc1ccccc1-c1cn(CC[C@@H]2CC[C@@H](NC(=O)Cc3ccccn3)[C@@H](CO)O2)nn1	-	-	-	-	0
O=C1CC(C(=O)Nc2ccc(Cl)cc2)S/C(=N\N=C\c2ccco2)N1 (stereo unspecified)	56	0	0	0	0
NC1=NC(=O)/C(=C\c2cccs2)S1	48.3	0	0	0	-
CCCCn1c(=NC(=O)c2ccco2)c(C(=O)OCC)cc2c(=O)n3ccccc3nc21	0	197	0	0	-
CC1CC(C)CN(C(=O)c2cc(-c3ccccn3)nc3ccccc23)C1 (stereo unspecified)	0	0	0	0	-
CC1CCN(C2(O)C(=O)Nc3ccc(Cl)cc32)CC1 (stereo unspecified)	0	0	0	0	0
Cc1cc(O)ccc1NC(=O)c1ccccc1	0	0	0	0	12
CC1Cc2cc(/C(O)=C3/C(=O)C(=O)N(CCCn4ccnc4)C3c3ccc([N+](=O)[O-])cc3)ccc2O1 (stereo unspecified)	0	0	0	0	0
N#CCSc1nc2cc(C(=O)N3CCC(C(N)=O)CC3)ccc2c2nc3ccccc3n12	31.5	0	0	-	-
Cc1nnc(N/N=C/c2ccc(O)c([N+](=O)[O-])c2)[nH]c1=O	47	0	0	0	-
O=C1N=C(N2C=CC(=C3C=CNC=C3)C=C2)/C(=C/N=NC(=O)c2ccccc2O)S1	53.0	0	0	0	0
CC1(C)C=C(c2ccc(C=O)s2)CC(C)(C)N1C=O	31.8	0	0	0	0
COc1ccc2ccccc2c1/C=N\NC(=O)c1cccnc1	35	0	0	0	0
COc1cc2c(cc1OC)C1=NC(=O)CN1C(SCc1ccccc1C)=N2	0	27	0	0	-
COC(=O)/C=c1/s/c(=C(/C#N)C(=O)N2CCOCC2)n(-c2ccccc2)c1=O	39.9	0	0	0	-
C[C@H](CO)N1C[C@H](C)[C@@H](CN(C)CC2CC2)Oc2c(NS(=O)(=O)c3cn(C)cn3)cccc2C1=O	-	-	-	-	0
COc1ccc(NC(=S)NNc2ccc(S(=O)(=O)Nc3ccccc3C(=O)O)cc2[N+](=O)[O-])cc1	41	0	0	0	0
Oc1ccc(/C=N/N2CCN(Cc3ccccc3)CC2)cc1	0	0	0	0	17.6
CCc1ccc2c(CN3CCN(S(=O)(=O)c4ccc5c(c4)OCCO5)CC3)cc(=O)oc2c1	0	0	0	0	-
Oc1[nH]c2ccccc2c1/C=N/c1nccs1	31	0	0	0	-
CCOc1cc(/C=N/Nc2nc3ccccc3[nH]2)cc(Br)c1OCC(=O)N(C)C	34.0	0	0	0	0
SMILES	GDH-TPI inh	Mtb FBA inh	Y pestis TopoI	PrPC TRFRET	TcdB inh
CCOc1ccc2[nH]c(C)c(CN3CCN(CC)CC3)c(=O)c2c1	0	0	0	0	-
CCCCc1c(C)nc2cc(-c3ccco3)[nH]n2c1=O	0	0	0	0	0
Cn1c2ccccc2c(=O)c2ccc(F)cc21	0	190.9	0	0	0
O=C(NCC(=O)N1CCN(c2cccc(Cl)c2)CC1)c1ccc(Br)o1	0	0	0	0	0
CC(=O)Nc1cncc(-c2cccc(C(=O)NC3CC3)c2)n1	0	0	0	0	0
Fc1ccc(-c2nc(-c3cccs3)no2)cc1	0	0	0	0	0
COc1ccc(C=Nc2cccc3c(=O)[nH][nH]c(=O)c23)c2ccccc12	30.9	0	0	0	-
Cc1ccc(SCC(=O)NCCC2=CCCCC2)cc1	0	0	51.3	0	-
CCCn1c(C)cc(/C=C(\C#N)C(=O)O)c1C	31	0	0	0	0
C[C@H](CO)N1C[C@H](C)[C@@H](CN(C)C(=O)Nc2ccc(C(F)(F)F)cc2)Oc2c(NC(=O)CCCCCC(=O)Nc3ccccc3N)cccc2C1=O	-	-	-	-	0
O=[N+]([O-])c1ccc(NCCCO)c(S(=O)(=O)N2CCOCC2)c1	40.2	0	0	0	0
CCOC(=O)c1cc2c(=O)n3ccccc3nc2n(Cc2ccc(Cl)cc2)c1=N	0	0	0	0	0
